Laboratory results as given in PubChem BioAssay (Tox21).
“And” between values parts separate entries of the source, which are not always exact repeats. Identical values can stand only once. Records with an inconclusive call do not appear. A call without a number means that no potency is given here. Some compounds were tested as several samples or in several runs, with calls that do not always agree. The source made the active and inactive calls. Unless noted, calls follow the shape of the dose curve; as a rule, active = well fitted curve in the direction sought with a large enough effect in the repeat runs; inconclusive = weak or mixed curves; inactive = no such curve, though single readings can be large; an effect the other way counts as inactive or inconclusive.

Experiments:
[1] = qHTS assay to identify small molecule agonists of the peroxisome proliferator-activated receptor delta (PPARd) signaling pathway - cell viability counter screen (AID 743211); also: nearly all actives have a fitted effect of over 55% in size
Outline: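 Luminescent ATP viability assay (CellTiter-Glo, 30 min RT) in UAS-bla HEK293H cells carrying the PPAR delta reporter construct, 3000 cells/well, after a 17 h compound treatment at 37 C.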

[2] = target: Peroxisome proliferator-activated receptor delta (Homo sapiens) (UniProt Q03181); assay: qHTS assay to identify small molecule agonists of the peroxisome proliferator-activated receptor delta (PPARd) signaling pathway (AID 743212; calls by dose curve)
Peroxisome proliferator-activated receptor delta (Homo sapiens), sequence (Q03181 whole entry, looked up): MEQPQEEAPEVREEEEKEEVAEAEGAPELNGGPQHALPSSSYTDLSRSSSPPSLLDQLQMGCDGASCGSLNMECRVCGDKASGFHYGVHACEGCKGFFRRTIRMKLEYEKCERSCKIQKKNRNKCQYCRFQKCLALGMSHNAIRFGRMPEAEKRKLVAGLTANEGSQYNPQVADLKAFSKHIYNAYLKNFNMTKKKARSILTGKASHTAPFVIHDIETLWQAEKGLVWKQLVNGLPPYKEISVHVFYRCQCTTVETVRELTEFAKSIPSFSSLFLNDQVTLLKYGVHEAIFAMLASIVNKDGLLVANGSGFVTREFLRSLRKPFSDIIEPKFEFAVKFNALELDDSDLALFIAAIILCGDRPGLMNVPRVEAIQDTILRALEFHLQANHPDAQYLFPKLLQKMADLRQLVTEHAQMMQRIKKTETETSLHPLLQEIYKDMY
Outline: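 Tox21 library screened in GeneBLAzer PPARd UAS-bla HEK293H cells. After compound treatment at 37 C, a FRET-based beta-lactamase substrate was applied for 2 h and fluorescence recorded.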

[3] = qHTS assay to identify small molecule antagonists of the peroxisome proliferator-activated receptor delta (PPARd) signaling pathway - cell viability counter screen (AID 743213); also: nearly all actives have a fitted effect of over 50% in size
Outline: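 Luminescence from CellTiter-Glo, added after the bla read and incubated 30 min at room temperature, gives viability of HEK293H PPARd-bla cells exposed to compounds for 17 h at 37 C with 300 nM L165041.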

[4] = target: Peroxisome proliferator-activated receptor delta (Homo sapiens) (UniProt Q03181); assay: qHTS assay to identify small molecule antagonists of the peroxisome proliferator-activated receptor delta (PPARd) signaling pathway (AID 743215; active = well fitted inhibition curve with a large enough effect in the signal ratio in the repeat runs, not every such curve was filed as active; the % refers to the signal ratio;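 also: cells stimulated with agonist L165041 at 300 nM final during compound exposure; series mostly up to about 62 µM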)
Outline: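 Screen format: qHTS, antagonist mode. HEK293H PPARd-bla cells received compound and 300 nM L165041 (final), 17 h, 37 C. Beta-lactamase detected via FRET substrate fluorescence, 2 h, room temperature.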

[5] = target: Bile acid receptor (Homo sapiens) (UniProt Q96RI1); assay: qHTS assay to identify small molecule antagonists of the farnesoid-X-receptor (FXR) signaling pathway (AID 743217; active = well fitted inhibition curve with a large enough effect in the signal ratio in the repeat runs, not every such curve was filed as active; the % refers to the signal ratio)
Bile acid receptor (Homo sapiens), sequence (Q96RI1 whole entry, looked up): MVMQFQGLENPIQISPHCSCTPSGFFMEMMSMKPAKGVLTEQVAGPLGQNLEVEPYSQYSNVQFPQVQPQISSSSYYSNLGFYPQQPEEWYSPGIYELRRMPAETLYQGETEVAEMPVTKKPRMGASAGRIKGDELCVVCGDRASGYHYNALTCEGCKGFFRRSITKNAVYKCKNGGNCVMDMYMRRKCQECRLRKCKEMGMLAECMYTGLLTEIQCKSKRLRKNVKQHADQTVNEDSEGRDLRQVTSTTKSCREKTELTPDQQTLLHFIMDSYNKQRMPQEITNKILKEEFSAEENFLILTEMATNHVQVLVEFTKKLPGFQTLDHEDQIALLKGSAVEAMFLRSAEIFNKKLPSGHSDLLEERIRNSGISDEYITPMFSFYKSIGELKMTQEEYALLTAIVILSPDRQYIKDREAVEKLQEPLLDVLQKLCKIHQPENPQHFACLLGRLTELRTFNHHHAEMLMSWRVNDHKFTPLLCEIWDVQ
Outline: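 Quantitative HTS, beta-lactamase reporter format: FXR-UAS-bla HEK 293T cells co-treated 16 h at 37 °C with compounds and 50 uM final chenodeoxycholic acid, then read by B/G FRET fluorescence.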

[6] = qHTS assay to identify small molecule agonists of the farnesoid-X-receptor (FXR) signaling pathway - cell viability counter screen (AID 743218); also: nearly all actives have a fitted effect of over 45% in size
Outline: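 Same-well cytotoxicity check on FXR-UAS-bla HEK 293T cells: 5 h attachment, 16 h compound at 37 C, CellTiter-Glo luminescence read at room temperature after 30 min.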

[7] = target: Bile acid receptor (Homo sapiens) (UniProt Q96RI1); assay: qHTS assay to identify small molecule agonists of the farnesoid-X-receptor (FXR) signaling pathway (AID 743220; active = well fitted activation curve with a large enough effect in the signal ratio in the repeat runs, not every such curve was filed as active; the % refers to the signal ratio)
Outline: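 FXR-UAS-bla HEK 293T cells carrying a UAS-driven beta-lactamase reporter were plated for 5 h at 37C/5% CO2, then exposed to DMSO-dissolved Tox21 10K compounds for 16 h at 37C. A LiveBLAzer B/G FRET substrate was loaded for 2 h at room temperature before fluorescence reading.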

[8] = qHTS assay to identify small molecule antagonists of the farnesoid-X-receptor (FXR) signaling pathway - cell viability counter screen (AID 743221; active = well fitted cell-killing curve with a large enough effect in the repeat runs, not every such curve was filed as active; also: nearly all actives have a fitted effect of over 50% in size; also: potency is read from the fitted curve at half-maximal effect)
Outline: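 In GeneBLAzer FXR-UAS-bla HEK 293T cells stimulated with 50 uM chenodeoxycholic acid (final), compounds acted for 16 h at 37 C. Viability was assessed afterwards by CellTiter-Glo luminescence.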

[9] = target: Vitamin D3 receptor (Homo sapiens) (UniProt P11473); assay: qHTS assay to identify small molecule agonists of the vitamin D receptor (VDR) signaling pathway (AID 743222; calls by dose curve)
Vitamin D3 receptor (Homo sapiens), sequence (P11473 whole entry, looked up): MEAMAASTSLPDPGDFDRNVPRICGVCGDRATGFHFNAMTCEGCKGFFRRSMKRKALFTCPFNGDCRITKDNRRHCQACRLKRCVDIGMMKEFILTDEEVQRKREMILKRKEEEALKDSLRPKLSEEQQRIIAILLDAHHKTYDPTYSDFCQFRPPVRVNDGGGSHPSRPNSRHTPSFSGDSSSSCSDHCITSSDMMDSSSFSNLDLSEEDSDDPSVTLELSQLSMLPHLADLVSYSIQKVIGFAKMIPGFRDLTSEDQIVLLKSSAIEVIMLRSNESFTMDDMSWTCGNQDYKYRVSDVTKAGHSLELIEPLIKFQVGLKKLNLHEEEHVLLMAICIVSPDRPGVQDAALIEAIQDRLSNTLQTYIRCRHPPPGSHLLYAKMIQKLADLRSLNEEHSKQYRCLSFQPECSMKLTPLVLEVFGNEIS
Outline: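 Using LiveBLAzer B/G FRET detection, agonism was scored in VDR-bla cells exposed overnight (16 h, 37C) to DMSO-dissolved compounds; substrate incubation was 2 h at room temperature.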

[10] = qHTS assay to identify small molecule agonists of the vitamin D receptor (VDR) signaling pathway - cell viability counter screen (AID 743224); also: series mostly up to about 63 µM; nearly all actives have a fitted effect of over 50% in size
Outline: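 Counter screen for cytotoxicity: VDR-bla cells at 2,000 cells/well, 16 h compound exposure, then CellTiter-Glo luminescence after the beta-lactamase measurement.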

[11] = qHTS assay to identify small molecule antagonists of the vitamin D receptor (VDR) signaling pathway - cell viability counter screen (AID 743225); also: nearly all actives have a fitted effect of over 50% in size
Outline: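 Luminescent cell viability (CellTiter-Glo) in VDR-bla HEK 293T cells after 16 h compound exposure at 37C in the presence of 3 nM final 1-alpha,25-dihydroxy vitamin D3.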

[12] = qHTS assay to identify small molecule agonists of the NFkB signaling pathway (AID 1159509; active = well fitted curve in the direction sought with a large enough effect in the signal ratio in the repeat runs, not every such curve was filed as active; the % refers to the signal ratio; also: series mostly up to about 61 µM)
Outline: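 Pathway activation was measured in ME-180 cells stably expressing beta-lactamase under NF-kB response element control. Substrate cleavage was read as the 460/530 nm emission shift after 5 hr compound incubation.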

[13] = qHTS assay to identify small molecule agonists of the NFkB signaling pathway - cell viability counter screen (AID 1159515; calls by dose curve; also: series mostly up to about 61 µM; nearly all actives have a fitted effect of over 55% in size)
Outline: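 Counter screen run alongside the NFkB-bla agonist assay: ME-180 reporter cells exposed to compounds for 5 hr, then lysed with CellTiter-Glo in the same wells. Luminescence, read after 30 min, reflects viable cells.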

[14] = qHTS assay to identify small molecule agonists of the endoplasmic reticulum stress response signaling pathway (AID 1159516; active = well fitted activation curve with a large enough effect in the signal ratio in the repeat runs, not every such curve was filed as active; the % refers to the signal ratio)
Outline: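 For this screen, HeLa cells stably carrying beta-lactamase under the ER stress response element received test compounds, positive controls or DMSO for 5 hr at 37 C; B/G FRET substrate was then added and dual-wavelength emission recorded.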

[15] = qHTS assay to identify small molecule agonists of the endoplasmic reticulum stress response signaling pathway - cell viability counter screen (AID 1159517; calls by dose curve)
Outline: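 In parallel with the ESRE reporter read, cytotoxicity was scored by CellTiter-Glo luminescence (30 min, room temperature) on HeLa ESRE-bla cells dosed for 5 hr.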

[16] = qHTS assay to identify small molecule antagonists of the retinoid-related orphan receptor gamma (ROR-gamma) signaling pathway - cell viability counter screen (AID 1159520); also: nearly all actives have a fitted effect of over 50% in size
Outline: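 Tet-on ROR gamma CHO cells were given compounds for 2 hr, then doxycycline hyclate at 1 uM final, and incubated 16 hr at 37 C. Viability was measured as ATP content by CellTiter-Glo luminescence.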

[17] = target: Nuclear receptor ROR-gamma (Homo sapiens) (UniProt P51449); assay: qHTS assay to identify small molecule antagonists of the retinoid-related orphan receptor gamma (ROR-gamma) signaling pathway (AID 1159521)
Outline: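 CHO cells expressing RORγ under a TET-on promoter, luciferase under RORE control. Dox 1 uM final, 16 h; compounds added 2 h prior. Luminescence decrease measured.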

[18] = qHTS assay to identify small molecule agonists of the AP-1 signaling pathway - cell viability counter screen (AID 1159525; calls by dose curve; also: nearly all actives have a fitted effect of over 55% in size)
Outline: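 Same-well cytotoxicity counter screen of the Tox21 10K library in ME-180 cells. The readout is ATP-dependent luminescence after 5 h compound treatment. Data are normalised to DMSO and tetra n-octyl ammonium bromide controls.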

[19] = qHTS assay to identify small molecule agonists of the AP-1 signaling pathway (AID 1159526; calls by dose curve)
[20] = target: Vitamin D3 receptor (Homo sapiens) (UniProt P11473); assay: qHTS assay to identify small molecule antagonists of the vitamin D receptor (VDR) signaling pathway (AID 743223; active = well fitted inhibition curve with a large enough effect in the signal ratio in the repeat runs, not every such curve was filed as active; the % refers to the signal ratio)
Outline: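 Agonist 1alpha,25-dihydroxyvitamin D3 (3 nM in well) was added with each compound to VDR-bla cells preincubated 4 h. Cells stood 16 h at 37C, then FRET substrate 2 h at room temperature; fluorescence intensity recorded.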

| Compound | outcome [1] | outcome [2] | outcome [3] | Potency [4] | outcome [5] | Potency [6] | outcome [7] | Potency [8] | outcome [9] | Potency [10] | outcome [11] | outcome [12] | outcome [13] | outcome [14] | outcome [15] | Potency [16] | Potency [17] | Potency [18] | outcome [19] | outcome [20] |
| --- | --- | --- | --- | --- | --- | --- | --- | --- | --- | --- | --- | --- | --- | --- | --- | --- | --- | --- | --- | --- |
| Cc1cc(C)c(C)cc1C | inactive | inactive | inactive | inactive | inactive | inactive | inactive | inactive | inactive | inactive | inactive | inactive | inactive | inactive | inactive | inactive | inactive | inactive | inactive | – |
| CCCCCC(N)=O | inactive | inactive | inactive | inactive | – | inactive | – | inactive | inactive | inactive | inactive | inactive | inactive | inactive | inactive | inactive | inactive | inactive | inactive | inactive |
| c1ccc(OCCOc2ccccc2)cc1 | inactive | inactive | inactive | inactive | – | inactive | – | inactive | inactive | inactive | inactive | inactive | inactive | inactive | inactive | inactive | inactive | inactive | inactive | inactive |
| O=C(O)CC(C(=O)O)C(CC(=O)O)C(=O)O (configuration not stated) | inactive | inactive | inactive | inactive | inactive | inactive | inactive | inactive | inactive | inactive | inactive | inactive | inactive | inactive | inactive | inactive | – | inactive | inactive | inactive |
| CCC(O)OCCCOC (configuration not stated) | inactive | inactive | inactive | inactive | – | inactive | – | inactive | inactive | inactive | – | inactive | inactive | inactive | inactive | inactive | inactive | inactive | inactive | inactive |
| CC1=CCC2CC1C2(C)C (configuration not stated) | inactive | inactive | inactive | – | – | inactive | – | inactive | inactive | inactive | – | inactive | inactive | inactive | inactive | inactive | inactive | inactive | inactive | – |
| Nc1ccccc1[N+](=O)[O-] | inactive | inactive | inactive | inactive | inactive | inactive | inactive | inactive | – | inactive | – | inactive | inactive | inactive | inactive | inactive | – | inactive | inactive | – |
| CSCCC=O | inactive | inactive | inactive | inactive | inactive | inactive | inactive | inactive | inactive | inactive | inactive | inactive | inactive | inactive | inactive | inactive | – | inactive | inactive | inactive |
| CCCCC(CC)COC(=O)CCCCC(=O)OCC(CC)CCCC (configuration not stated) | inactive | inactive | inactive | inactive | inactive | inactive | inactive | inactive | inactive | inactive | inactive | inactive | inactive | inactive | inactive | inactive | inactive | inactive | inactive | inactive |
| C[C@H]1C[C@@H]2[C@H]([C@@H](O)C[C@@]3(C)[C@H]2CC[C@]3(O)C(=O)CO)[C@@]2(C)C=CC(=O)C=C12 | inactive | inactive | inactive | inactive | – | inactive | – | inactive | – | inactive | inactive | inactive | inactive | inactive | inactive | inactive | inactive | inactive | inactive | – |
| Cc1ccc2oc(=O)ccc2c1 | inactive | inactive | inactive | inactive | inactive | inactive | inactive | inactive | inactive | inactive | inactive | inactive | inactive | inactive | inactive | inactive | – | inactive | inactive | inactive |
| O=C(O)c1cc(C(=O)O)cc(S(=O)(=O)O)c1 | inactive | inactive | inactive | inactive | inactive | inactive | inactive | inactive | inactive | inactive | inactive | inactive | inactive | inactive | inactive | inactive | inactive | inactive | inactive | inactive |
| CCCCC(CC)CO (configuration not stated) | inactive | inactive | inactive | inactive | inactive | inactive | inactive | inactive | inactive | inactive | inactive | inactive | inactive | inactive | inactive | inactive | inactive | inactive | inactive | inactive |
| CCCCCCCCCCCCS | inactive | inactive | inactive | inactive | – | inactive | – | inactive | inactive | inactive | – | inactive | inactive | inactive | inactive | inactive | inactive | inactive | inactive | inactive |
| CCN(CC)c1ccc(C(=O)c2ccccc2C(=O)O)c(O)c1 | inactive | – | inactive | – | – | inactive | – | inactive | inactive | inactive | inactive | inactive | inactive | inactive | inactive | inactive | inactive | inactive | inactive | – |
| O=S(=O)(O)c1ccc2ccccc2c1 | inactive | inactive | inactive | inactive | inactive | inactive | inactive | inactive and 34.8 µM (active) | inactive | inactive | inactive | inactive | inactive | inactive | inactive | inactive | – | inactive | inactive | inactive |
